Of roughly 7,900 targets only a part is listed; those with a hit were picked by preference. About 0.6% of all pairs of compound and target were hits. Unmarked numbers belong to inactive results.

UniProt Q13685, sequence (Q13685 whole entry, looked up): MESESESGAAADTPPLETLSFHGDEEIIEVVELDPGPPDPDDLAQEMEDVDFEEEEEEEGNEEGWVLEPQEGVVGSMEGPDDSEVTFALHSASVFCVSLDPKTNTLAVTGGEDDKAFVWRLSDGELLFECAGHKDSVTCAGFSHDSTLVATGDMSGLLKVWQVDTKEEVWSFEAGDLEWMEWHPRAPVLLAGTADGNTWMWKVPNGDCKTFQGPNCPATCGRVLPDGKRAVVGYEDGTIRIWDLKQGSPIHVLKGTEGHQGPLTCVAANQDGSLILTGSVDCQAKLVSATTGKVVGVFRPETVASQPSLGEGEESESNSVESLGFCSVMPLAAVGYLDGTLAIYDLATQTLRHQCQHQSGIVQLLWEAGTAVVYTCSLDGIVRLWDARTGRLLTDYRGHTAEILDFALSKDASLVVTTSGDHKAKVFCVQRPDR
UniProt P30043, sequence (P30043 whole entry, looked up): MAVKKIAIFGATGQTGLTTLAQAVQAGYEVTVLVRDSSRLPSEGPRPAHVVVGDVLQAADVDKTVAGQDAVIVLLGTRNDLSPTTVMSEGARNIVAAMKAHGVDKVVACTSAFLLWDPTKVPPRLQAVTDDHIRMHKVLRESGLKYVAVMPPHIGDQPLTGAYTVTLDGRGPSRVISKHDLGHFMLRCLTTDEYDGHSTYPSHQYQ
UniProt Q8NFV4, sequence (Q8NFV4 whole entry, looked up): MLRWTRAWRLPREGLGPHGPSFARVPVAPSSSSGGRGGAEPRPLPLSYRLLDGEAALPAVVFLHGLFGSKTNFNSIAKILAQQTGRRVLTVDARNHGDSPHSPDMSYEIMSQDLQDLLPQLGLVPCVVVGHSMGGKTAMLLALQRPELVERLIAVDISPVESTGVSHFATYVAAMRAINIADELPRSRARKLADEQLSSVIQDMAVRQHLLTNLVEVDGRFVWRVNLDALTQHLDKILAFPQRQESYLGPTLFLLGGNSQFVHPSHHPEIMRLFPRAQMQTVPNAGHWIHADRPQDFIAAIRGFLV
UniProt Q06481, sequence (Q06481 whole entry, looked up): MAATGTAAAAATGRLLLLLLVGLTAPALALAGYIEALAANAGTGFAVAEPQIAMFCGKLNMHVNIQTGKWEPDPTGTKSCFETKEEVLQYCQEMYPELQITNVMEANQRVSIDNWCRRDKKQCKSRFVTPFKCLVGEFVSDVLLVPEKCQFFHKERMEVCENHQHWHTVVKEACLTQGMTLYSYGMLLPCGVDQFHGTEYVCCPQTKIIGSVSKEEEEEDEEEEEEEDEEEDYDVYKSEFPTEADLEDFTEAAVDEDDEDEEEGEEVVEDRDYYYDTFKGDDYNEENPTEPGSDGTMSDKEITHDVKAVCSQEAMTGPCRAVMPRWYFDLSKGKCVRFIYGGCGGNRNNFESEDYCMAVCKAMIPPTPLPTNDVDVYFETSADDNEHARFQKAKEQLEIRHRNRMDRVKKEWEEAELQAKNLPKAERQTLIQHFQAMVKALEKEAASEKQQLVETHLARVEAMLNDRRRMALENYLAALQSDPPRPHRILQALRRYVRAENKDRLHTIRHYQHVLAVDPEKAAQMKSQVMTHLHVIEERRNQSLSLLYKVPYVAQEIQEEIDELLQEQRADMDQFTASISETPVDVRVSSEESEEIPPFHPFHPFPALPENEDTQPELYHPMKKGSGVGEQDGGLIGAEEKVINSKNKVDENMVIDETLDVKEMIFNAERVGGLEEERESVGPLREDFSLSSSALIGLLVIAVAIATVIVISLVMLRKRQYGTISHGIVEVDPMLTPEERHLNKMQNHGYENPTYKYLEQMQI
UniProt Q8N5I2, sequence (Q8N5I2 whole entry, looked up): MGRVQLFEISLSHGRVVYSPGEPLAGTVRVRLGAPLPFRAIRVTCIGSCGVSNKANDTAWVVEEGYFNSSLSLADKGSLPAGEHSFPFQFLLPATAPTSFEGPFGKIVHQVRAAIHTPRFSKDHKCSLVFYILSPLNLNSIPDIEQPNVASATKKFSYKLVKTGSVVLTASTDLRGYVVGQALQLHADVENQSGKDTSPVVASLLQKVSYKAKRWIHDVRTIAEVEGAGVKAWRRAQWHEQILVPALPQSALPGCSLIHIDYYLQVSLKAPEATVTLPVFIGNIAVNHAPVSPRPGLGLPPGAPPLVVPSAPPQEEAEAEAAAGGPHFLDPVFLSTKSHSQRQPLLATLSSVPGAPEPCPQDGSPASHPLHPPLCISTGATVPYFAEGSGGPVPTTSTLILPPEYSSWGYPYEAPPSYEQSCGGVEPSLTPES
UniProt Q9NRZ7, sequence (Q9NRZ7 whole entry, looked up): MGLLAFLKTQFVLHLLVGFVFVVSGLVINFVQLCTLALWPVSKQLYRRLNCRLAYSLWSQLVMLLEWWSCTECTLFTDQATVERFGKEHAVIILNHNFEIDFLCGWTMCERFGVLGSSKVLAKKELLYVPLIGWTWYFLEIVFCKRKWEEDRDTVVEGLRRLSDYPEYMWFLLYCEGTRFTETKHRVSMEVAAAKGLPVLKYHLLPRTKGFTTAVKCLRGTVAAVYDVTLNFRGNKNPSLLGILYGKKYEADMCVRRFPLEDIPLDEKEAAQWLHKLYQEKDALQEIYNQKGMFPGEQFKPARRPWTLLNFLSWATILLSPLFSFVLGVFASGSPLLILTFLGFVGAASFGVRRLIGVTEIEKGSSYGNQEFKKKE
UniProt O95433, sequence (O95433 whole entry, looked up): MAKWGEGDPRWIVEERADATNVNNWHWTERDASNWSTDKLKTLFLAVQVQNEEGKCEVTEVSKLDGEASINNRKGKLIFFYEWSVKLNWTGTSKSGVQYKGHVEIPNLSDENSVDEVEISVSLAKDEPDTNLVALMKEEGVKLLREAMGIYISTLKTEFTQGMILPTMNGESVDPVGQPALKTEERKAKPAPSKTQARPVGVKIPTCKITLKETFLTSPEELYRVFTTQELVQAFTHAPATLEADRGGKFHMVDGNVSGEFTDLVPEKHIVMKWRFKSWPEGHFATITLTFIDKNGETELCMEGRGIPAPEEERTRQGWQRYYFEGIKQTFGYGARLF
UniProt Q9H845, sequence (Q9H845 whole entry, looked up): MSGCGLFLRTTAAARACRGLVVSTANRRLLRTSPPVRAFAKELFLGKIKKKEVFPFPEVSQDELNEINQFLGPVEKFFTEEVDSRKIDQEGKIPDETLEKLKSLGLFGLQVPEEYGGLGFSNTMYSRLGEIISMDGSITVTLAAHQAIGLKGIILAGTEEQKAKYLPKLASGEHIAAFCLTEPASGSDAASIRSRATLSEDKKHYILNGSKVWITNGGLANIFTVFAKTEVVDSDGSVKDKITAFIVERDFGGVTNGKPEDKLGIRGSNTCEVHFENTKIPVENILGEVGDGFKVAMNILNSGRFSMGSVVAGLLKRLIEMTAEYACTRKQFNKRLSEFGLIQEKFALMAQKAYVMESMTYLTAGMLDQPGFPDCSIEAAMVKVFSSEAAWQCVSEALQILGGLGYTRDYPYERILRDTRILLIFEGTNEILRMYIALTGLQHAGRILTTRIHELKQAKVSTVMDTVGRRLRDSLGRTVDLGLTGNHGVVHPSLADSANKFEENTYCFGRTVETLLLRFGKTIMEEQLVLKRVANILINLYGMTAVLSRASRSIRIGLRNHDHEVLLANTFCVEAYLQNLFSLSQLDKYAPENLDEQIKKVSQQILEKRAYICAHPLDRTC
UniProt Q9NYF8, sequence (Q9NYF8 whole entry, looked up): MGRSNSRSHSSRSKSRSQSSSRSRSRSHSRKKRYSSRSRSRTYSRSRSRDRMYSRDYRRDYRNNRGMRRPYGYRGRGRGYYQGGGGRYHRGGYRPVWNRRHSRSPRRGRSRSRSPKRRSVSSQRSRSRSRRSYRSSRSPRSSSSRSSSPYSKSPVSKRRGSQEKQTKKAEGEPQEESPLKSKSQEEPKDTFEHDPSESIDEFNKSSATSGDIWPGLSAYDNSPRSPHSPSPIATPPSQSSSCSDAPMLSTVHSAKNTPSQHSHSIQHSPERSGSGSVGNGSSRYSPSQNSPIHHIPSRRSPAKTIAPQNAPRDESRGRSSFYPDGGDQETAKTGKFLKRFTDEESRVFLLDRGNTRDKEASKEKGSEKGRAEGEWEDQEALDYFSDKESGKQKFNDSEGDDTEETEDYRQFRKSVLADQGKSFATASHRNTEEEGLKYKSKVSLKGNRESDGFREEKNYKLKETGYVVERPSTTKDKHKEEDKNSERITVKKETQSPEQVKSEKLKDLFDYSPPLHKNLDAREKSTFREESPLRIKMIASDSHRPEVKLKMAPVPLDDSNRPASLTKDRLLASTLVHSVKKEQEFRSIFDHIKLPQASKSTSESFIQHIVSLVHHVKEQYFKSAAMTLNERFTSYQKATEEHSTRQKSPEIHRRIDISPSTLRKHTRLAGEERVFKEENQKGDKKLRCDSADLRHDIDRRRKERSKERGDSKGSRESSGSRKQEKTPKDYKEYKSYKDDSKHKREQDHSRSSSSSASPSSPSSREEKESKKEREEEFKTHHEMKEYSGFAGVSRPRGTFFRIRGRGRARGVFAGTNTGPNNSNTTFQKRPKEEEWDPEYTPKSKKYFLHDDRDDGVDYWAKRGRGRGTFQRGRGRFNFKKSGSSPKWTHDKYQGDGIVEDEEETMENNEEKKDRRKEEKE
UniProt Q9NXW9, sequence (Q9NXW9 whole entry, looked up): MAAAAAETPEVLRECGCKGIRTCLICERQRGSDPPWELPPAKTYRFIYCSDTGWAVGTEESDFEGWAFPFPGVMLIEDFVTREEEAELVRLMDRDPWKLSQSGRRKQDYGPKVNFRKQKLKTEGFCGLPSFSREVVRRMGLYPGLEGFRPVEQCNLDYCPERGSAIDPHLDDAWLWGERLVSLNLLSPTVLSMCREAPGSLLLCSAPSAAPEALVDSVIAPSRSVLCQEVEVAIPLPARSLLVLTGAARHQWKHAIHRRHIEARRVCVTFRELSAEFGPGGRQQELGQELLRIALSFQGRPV

Compound in the experiment: c1ccc([C@@H]2C[C@H]2NC2CCNCC2)cc1
The experiment is described as follows: log2 fold change, soluble protein after heating vs DMSO (PISA); higher = thermal stabilisation; K562 cells, 10 uM, 30 min; active = over 0.2 and 3.5 SD of the protein, either way, in both replicates (recomputed). A digest of the protocol: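 K562 cells (2×10^6 cells/mL) were treated with 10 μM compound for 30 min, and aliquots were heated for 3 min over 48°C-58°C. Pooled aliquots were extracted in PBS with 0.5% NP-40 at 4°C, and the supernatant after 21,000xg for 90 min was measured by TMTpro 16plex LC-MS/MS with channel sums equalised. Reported thermal stability, relative to control samples and from duplicates, is a log2 fold change.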
For ALKBH4 (UniProt Q9NXW9), the log2 fold change was -0.033.

For the target ARFGAP2 (UniProt Q8N6H7), the log2 fold change is 0.006.

On to AHSA1 (UniProt O95433), for which the log2 fold change is -0.003.

With AGPAT3 isoform 3 (UniProt Q9NRZ7), the log2 fold change is -0.024.

For ACAD9 (UniProt Q9H845), the log2 fold change is 0.009.

Consider BCLAF1 (UniProt Q9NYF8), for which the log2 fold change is 0.047.

In the case of BLVRB (UniProt P30043), the log2 fold change was 0.013.

For ADPRHL2 (UniProt Q9NX46), the log2 fold change was -0.087.

On to ABHD11 (UniProt Q8NFV4), for which the log2 fold change is -0.037.

Take BCCIP (UniProt Q9P287): the log2 fold change was -0.062.

As to ACSL1 (UniProt P33121), the log2 fold change was -0.03.

Consider APLP2 (UniProt Q06481), for which the log2 fold change was 0.038.

Take AP2A2 isoform 2 (UniProt O94973): the log2 fold change was 0.028.

Turning to AAMP (UniProt Q13685), the log2 fold change is 0.021.

Take ADK (UniProt P55263): the log2 fold change is -0.057.

Regarding ARRDC1 (UniProt Q8N5I2), the log2 fold change is -0.037.

Take ACBD6 (UniProt Q9BR61): the log2 fold change was 0.073.
